From the supplement of paper PMC7765376
Over roughly 1,500 compounds, “Excess HSA synergy score (sum over dose matrix of excess over highest single agent)” has its median near 43; the lowest 2% begin near -900. The list comes from a sample in which the lowest values are over-represented; it also holds similar structures and randomly drawn compounds.

Test system: PEO-1
Experiment: Excess HSA synergy score (sum over dose matrix of excess over highest single agent) (score (summed % response)); higher = less synergy / more antagonism (negative = synergy)
Conditions: 72 h, read-out: viability/apoptosis luminescence (CellTiter-Glo or Caspase3-Glo / not stated per table)
[1] = matrix design: 6x6, 5-fold dilutions (primary screen)

Structure (SMILES)	Excess HSA synergy score [1]	Excess HSA synergy score (matrix design: 10x10, 9-step dilutions (confirmatory))
Cc1ccc(NC(=O)c2cccc(C(C)(C)C#N)c2)cc1Nc1ccc2ncn(C)c(=O)c2c1 + CC[C@H](NC(=O)[C@H](C)NC)C(=O)N1C[C@@H](O)C[C@H]1Cc1c(-c2[nH]c3cc(F)ccc3c2C[C@@H]2C[C@H](O)CN2C(=O)[C@H](CC)NC(=O)[C@H](C)NC)[nH]c2cc(F)ccc12 [Birinapant]	31.8	–
CCNC(=O)Nc1ccc2ncc(Nc3ccc(C)cc3)nc2n1 + CC[C@H](NC(=O)[C@H](C)NC)C(=O)N1C[C@@H](O)C[C@H]1Cc1c(-c2[nH]c3cc(F)ccc3c2C[C@@H]2C[C@H](O)CN2C(=O)[C@H](CC)NC(=O)[C@H](C)NC)[nH]c2cc(F)ccc12 [Birinapant]	77.2	–
O=C(CCN1CCN(C(=O)OCc2cc(Cl)cc(Cl)c2)CC1)c1ccc2[nH]c(=O)oc2c1 + CC[C@H](NC(=O)[C@H](C)NC)C(=O)N1C[C@@H](O)C[C@H]1Cc1c(-c2[nH]c3cc(F)ccc3c2C[C@@H]2C[C@H](O)CN2C(=O)[C@H](CC)NC(=O)[C@H](C)NC)[nH]c2cc(F)ccc12 [Birinapant]	-22.5	–
Cc1cnc(-c2cc(N3CCN(C(=O)CCS(C)(=O)=O)CC3)ncc2Cl)c(C)c1 + CC[C@H](NC(=O)[C@H](C)NC)C(=O)N1C[C@@H](O)C[C@H]1Cc1c(-c2[nH]c3cc(F)ccc3c2C[C@@H]2C[C@H](O)CN2C(=O)[C@H](CC)NC(=O)[C@H](C)NC)[nH]c2cc(F)ccc12 [Birinapant]	211	–
CC1(C)OC2=C(C(=O)c3ccccc3C2=O)[C@H](NCc2ccccc2)[C@@H]1O + CC[C@H](NC(=O)[C@H](C)NC)C(=O)N1C[C@@H](O)C[C@H]1Cc1c(-c2[nH]c3cc(F)ccc3c2C[C@@H]2C[C@H](O)CN2C(=O)[C@H](CC)NC(=O)[C@H](C)NC)[nH]c2cc(F)ccc12 [Birinapant]	60.3	–
C[C@@H](Oc1cc(-c2cnn(C3CCNCC3)c2)cnc1N)c1c(Cl)ccc(F)c1Cl [Crizotinib] + CC[C@H](NC(=O)[C@H](C)NC)C(=O)N1C[C@@H](O)C[C@H]1Cc1c(-c2[nH]c3cc(F)ccc3c2C[C@@H]2C[C@H](O)CN2C(=O)[C@H](CC)NC(=O)[C@H](C)NC)[nH]c2cc(F)ccc12 [Birinapant]	-219	–
Cc1nc(Nc2n[nH]c3c2CN(C(=O)N[C@H](CN(C)C)c2ccccc2)C3(C)C)c2sccc2n1 + CC[C@H](NC(=O)[C@H](C)NC)C(=O)N1C[C@@H](O)C[C@H]1Cc1c(-c2[nH]c3cc(F)ccc3c2C[C@@H]2C[C@H](O)CN2C(=O)[C@H](CC)NC(=O)[C@H](C)NC)[nH]c2cc(F)ccc12 [Birinapant]	-399	-1930
